Data on six compounds can be found in PubChem BioAssay (EPA / NIEHS).

The nature of test [1]: ATG_Ets_CIS: Attagene CIS-FACTORIAL HepG2 Assay for human Erythroblast Transformation Specific (ETS) (AID 2282941). As to conditions: HepG2 ETS cis-reporter transcription, actives raise or lower the signal. In a few lines: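 Cis-regulated reporter mRNA induction in HepG2 (transient transfection), 24 h exposure, RT-PCR plus capillary electrophoresis detection; DMSO serves as negative control and baseline.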

Test [2] is described as follows: ATG_M_06_CIS: Attagene CIS-FACTORIAL HepG2 Assay for M06 Transcription Factor (Internal Marker) (AID 2282950). As to conditions: HepG2 Attagene CIS-FACTORIAL M06 internal marker reporter; actives raise or lower the signal. Summed up: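 Steps: transfect HepG2 with multiplexed cis-element reporter constructs; dose chemical 24 h; extract RNA with DNase treatment; reverse-transcribe, PCR-amplify, 6-FAM label, HpaI digest; separate fragments by capillary electrophoresis. Activity fitted both directions versus DMSO.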

Test [3] has as its target Hypoxia-inducible factor 1-alpha (Homo sapiens) (UniProt Q16665). Kind of test: ATG_HIF1a_CIS: Attagene CIS-FACTORIAL HepG2 Assay for human Hypoxia Inducible Factor 1 (HIF1A) (AID 2282951). The note with it: HepG2 Attagene cis-factorial HIF1a reporter transcription; actives raise or lower the signal. Summed up:
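HepG2 cells transiently transfected with multiplexed cis-promoter reporter units; reporter mRNA read 24 h after dosing by RT-PCR, 6-FAM primer-extension labelling, HpaI digestion and capillary electrophoresis. Bidirectional fit versus DMSO baseline.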

The target in test [4] is Hepatocyte nuclear factor 6 (Homo sapiens) (UniProt Q9UBC0). Nature of the test: ATG_HNF6_CIS: Attagene CIS-FACTORIAL HepG2 Assay for human Hepatocyte Nuclear Factor 6 (HNF6) (AID 2282952). As to conditions: HepG2 Attagene cis-factorial HNF6 reporter transcription; actives raise or lower the signal. Summed up:
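Twenty-four-hour chemical treatment of reporter-transfected HepG2 cells precedes RNA isolation, DNase-treated reverse transcription and PCR of reporter sequences. Labelled fragments are sized by capillary electrophoresis and fitted bidirectionally versus DMSO.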

In test [5] the target is Heat shock factor protein 1 (Homo sapiens) (UniProt Q00613). Kind of test: ATG_HSE_CIS: Attagene CIS-FACTORIAL HepG2 Assay for human Heat Shock Transcription Factor 1 (HSE) (AID 2282953). As to conditions: HepG2 HSE cis-reporter, Attagene RNA transcription; actives raise or lower the signal. In a few lines:
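Cells were transfected with cis-element-driven reporter constructs, dosed for 24 h, then total RNA was reverse-transcribed and reporter cDNA amplified, FAM-labelled and digested with HpaI. Fragments were resolved by capillary electrophoresis; gain or loss was fitted against DMSO.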

Test [6] can be described thus: ATG_TA_CIS: Attagene CIS-FACTORIAL HepG2 Assay for human TA Basal Promoter (AID 2282964). The note with it: HepG2 Attagene CIS-factorial TA basal promoter reporter; actives raise or lower the signal. In a few lines:
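Steps: transfect HepG2 with MRTUs; dose 24 h; isolate RNA, DNase-treat, reverse-transcribe; PCR and FAM-label reporter cDNA; digest with HpaI 2h at 37 C; run capillary electrophoresis. Activity fitted both directions against DMSO.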

A short description of test [7]: ATG_TCF_b_cat_CIS: Attagene CIS-FACTORIAL HepG2 Assay for human T-Cell-Factor with beta-catenin (TCF/b-cat) (AID 2282965). The note with it: HepG2 TCF/beta-catenin cis-reporter transcription, actives raise or lower the signal. Summed up: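 In this cis-format system, transfected HepG2 cells report endogenous transcription factor activity. Readout after 24 h exposure is reporter transcript abundance from RT-PCR and capillary electrophoresis, analysed for gain or loss of signal versus DMSO.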

The nature of test [8]: ATG_TAL_CIS: Attagene CIS-FACTORIAL HepG2 Assay for human TAL Basal Promoter (AID 2282966).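 Note: background control endpoint measuring basal TAL promoter reporter mRNA not a specific factor.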 As to conditions: HepG2 Attagene cis-factorial TAL promoter reporter; actives raise or lower the signal. In a few lines:
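Human hepatoma HepG2 cells, transfected with promoter-regulated reporter units, were treated 24 h. Reporter transcript levels, measured through RT-PCR and capillary electrophoresis, were fitted for gain or loss relative to DMSO.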

Test [9] can be described thus: ATG_TGFb_CIS: Attagene CIS-FACTORIAL HepG2 Assay for human Transforming Growth Factor (TGF) (AID 2282967). The note with it: HepG2 Attagene CIS TGFb reporter, mRNA transcription; actives raise or lower the signal. Summed up: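 Cells were dosed for 24 hours, after which total RNA was reverse-transcribed and reporter sequences amplified, labeled and sized by capillary electrophoresis. Activity was fitted in both directions against DMSO.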

Test [10] deals with X-box-binding protein 1 (Homo sapiens) (UniProt P17861). Nature of the test: ATG_Xbp1_CIS: Attagene CIS-FACTORIAL HepG2 Assay for human X-box Binding Protein 1 (XBP1) (AID 2282972). The note with it: HepG2 XBP1 cis-element reporter, Attagene multiplex; actives raise or lower the signal. Summed up:
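Multiplexed cis-reporter readout in transfected HepG2 liver cells. Exposure lasted 24 hours. Activity in either direction was fitted against DMSO as negative control and baseline.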

Test [11] has as its target Transcriptional activator Myb (Homo sapiens) (UniProt P10242). Kind of test: ATG_Myb_CIS: Attagene CIS-FACTORIAL HepG2 Assay for human Myeloblastosis (Myb) Proto-Oncogene Transcription Factor (AID 2282986). The note with it: HepG2 Attagene CIS-FACTORIAL Myb reporter transcription; actives raise or lower the signal. Summed up:
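HepG2 cells were transiently transfected with cis-regulated multiple reporter transcription units reflecting endogenous Myb activity, then exposed to compound for 24 hours. Reporter mRNA was measured by RT-PCR with capillary electrophoresis; bidirectional fitting versus DMSO baseline.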

Test [12] addresses Nuclear respiratory factor 1 (Homo sapiens) (UniProt Q16656). Nature of the test: ATG_NRF1_CIS: Attagene CIS-FACTORIAL HepG2 Assay for human Nuclear Respiratory Factor 1 (NRF1) Orphan Gene (AID 2282987). The note with it: HepG2 NRF1 cis-element reporter, Attagene multiplex; actives raise or lower the signal. In a few lines:
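HepG2 cells transiently transfected with multiple reporter transcription units under cis-regulatory promoter control, so endogenous transcription-factor activity is read. After 24 h compound exposure, reporter mRNA quantified by RT-PCR, fluorescent labelling, HpaI digestion and capillary electrophoresis; bidirectional fitting versus DMSO.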

The target of test [13] is Myc proto-oncogene protein (Homo sapiens) (UniProt P01106). Kind of test: ATG_Myc_CIS: Attagene CIS-FACTORIAL HepG2 Assay for human Myelocytomatosis (Myc) Proto-Oncogene Transcription Factor (AID 2282990). As to conditions: HepG2, Attagene cis-reporter transcription factor activity; actives raise or lower the signal. Summed up:
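DMSO-normalised, bidirectionally fitted reporter mRNA signal. HepG2 cells transfected with cis reporter constructs, treated 24 h; transcripts detected by RT-PCR, 6-FAM primer extension and CE.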

Test [14] is described as follows: ATG_NRF2_ARE_CIS: Attagene CIS-FACTORIAL HepG2 Assay for human Nuclear Factor Erythroid 2 Related Factor 2 (NFR2) response to Antioxidant Response Elements (ARE) (AID 2282992). The note with it: HepG2 Attagene ARE/NRF2 reporter, transcription factor activity; actives raise or lower the signal. In a few lines: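 Endogenous transcription factor activity in human liver HepG2 cells is tracked via a cis-element-driven reporter within a multiplexed set. mRNA induction is read by RT-PCR and capillary electrophoresis after 24 h, with DMSO as baseline.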

A short description of test [15]: ATG_Oct_MLP_CIS: Attagene CIS-FACTORIAL HepG2 Assay for human Octamer-Binding Transcription Factor (Oct) (AID 2282993). The note with it: HepG2 Attagene cis-factorial Oct reporter, mRNA; actives raise or lower the signal. In a few lines: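 Multiplexed cis-reporter assay in human liver HepG2 cells, 24 h incubation. Reporter RNA amplified and labelled, then resolved by capillary electrophoresis; DMSO serves as negative control and baseline.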

Test [16] deals with Cellular tumor antigen p53 (Homo sapiens) (UniProt P04637). Nature of the test: ATG_p53_CIS: Attagene CIS-FACTORIAL HepG2 Assay for human p53 Transcription Factor (AID 2282994). The note with it: HepG2 p53 cis-element reporter, Attagene mRNA; actives raise or lower the signal. Summed up: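 Steps: transfect HepG2 with multiplexed cis reporter constructs; dose chemicals 24 h; extract RNA, reverse-transcribe, PCR-amplify reporter sequences; FAM-label, HpaI-digest, resolve fragments by CE. Activity fitted both directions relative to DMSO.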

Test [17] deals with Nuclear receptor subfamily 1 group I member 2 (Homo sapiens) (UniProt O75469). Kind of test: ATG_PXR_TRANS: Attagene TRANS-FACTORIAL HepG2 Assay for human Pregnane X Receptor (PXR) (AID 2283008; active = hit-call score of the fitted dose curve at least 0.9, where 1 is the maximum). In a few lines:
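HepG2 transfected (FuGene 6) with GAL4-UAS reporter units + PXR-Gal4 chimera; dosed 24 h. Total RNA → oligo(dT) RT → PCR → 6-FAM primer extension → HpaI cut → CE. Gain-of-signal vs DMSO.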

Test [18] in a line: ATG_DR4_LXR_CIS: Attagene CIS-FACTORIAL HepG2 Assay for human Liver X Receptor (LXR), DR4 submotif (AID 2282929). As to conditions: HepG2 Attagene DR4 cis-reporter, mRNA transcription; actives raise or lower the signal. Summed up: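 HepG2 cells transiently transfected with cis-promoter-driven multiplexed reporter units (DR4 element) were dosed for 24 h. Reporter mRNA was quantified by RT-PCR, fluorescent primer extension, HpaI digestion and capillary electrophoresis; bidirectional fitting versus DMSO baseline.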

The nature of test [19]: ATG_Sox_CIS: Attagene CIS-FACTORIAL HepG2 Assay for human SRY-box transcription factor (SOX) (AID 2282960). The note with it: HepG2 Attagene cis-factorial SOX reporter, mRNA; actives raise or lower the signal. In a few lines: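 HepG2 cells transiently transfected with cis-element-driven multiple reporter transcription units, dosed 24 h; reporter mRNA measured by RT-PCR, FAM labelling, HpaI digestion and capillary electrophoresis. Bidirectional fit versus DMSO baseline.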

The nature of test [20]: ATG_XTT_Cytotoxicity: Cytotoxicity Assessment in the Attagene TRANS-FACTORIAL HepG2 Assay (AID 2283584; active = hit-call score of the fitted dose curve at least 0.9, where 1 is the maximum). In a few lines: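 24 h chemical exposure of reporter-transfected HepG2; XTT signal loss vs DMSO indicates cytotoxicity.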

SMILES strings stand for the structures. Inconclusive results are not listed. Active and inactive are the calls of the source. Rule for the calls, unless noted: active = hit-call score of the fitted dose curve at least 0.9, where 1 is the maximum; inactive = score below 0.9.

Chain of Heat shock factor protein 1 (Homo sapiens) (Q00613 whole entry, looked up, the tested form may be a part): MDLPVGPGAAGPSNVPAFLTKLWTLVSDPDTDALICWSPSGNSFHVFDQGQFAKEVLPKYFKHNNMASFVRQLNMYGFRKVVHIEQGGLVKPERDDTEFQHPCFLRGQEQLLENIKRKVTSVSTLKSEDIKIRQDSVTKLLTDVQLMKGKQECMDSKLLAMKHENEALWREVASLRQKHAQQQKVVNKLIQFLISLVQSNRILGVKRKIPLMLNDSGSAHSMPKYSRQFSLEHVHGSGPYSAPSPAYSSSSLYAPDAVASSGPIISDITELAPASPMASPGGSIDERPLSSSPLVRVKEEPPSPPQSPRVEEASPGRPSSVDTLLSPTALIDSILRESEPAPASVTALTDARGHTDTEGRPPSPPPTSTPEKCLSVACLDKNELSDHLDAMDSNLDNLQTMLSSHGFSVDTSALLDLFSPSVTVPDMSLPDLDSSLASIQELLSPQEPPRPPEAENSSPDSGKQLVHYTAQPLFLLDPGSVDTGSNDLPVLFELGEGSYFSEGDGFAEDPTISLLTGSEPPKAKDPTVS
Chain of Myc proto-oncogene protein (Homo sapiens) (P01106 whole entry, looked up): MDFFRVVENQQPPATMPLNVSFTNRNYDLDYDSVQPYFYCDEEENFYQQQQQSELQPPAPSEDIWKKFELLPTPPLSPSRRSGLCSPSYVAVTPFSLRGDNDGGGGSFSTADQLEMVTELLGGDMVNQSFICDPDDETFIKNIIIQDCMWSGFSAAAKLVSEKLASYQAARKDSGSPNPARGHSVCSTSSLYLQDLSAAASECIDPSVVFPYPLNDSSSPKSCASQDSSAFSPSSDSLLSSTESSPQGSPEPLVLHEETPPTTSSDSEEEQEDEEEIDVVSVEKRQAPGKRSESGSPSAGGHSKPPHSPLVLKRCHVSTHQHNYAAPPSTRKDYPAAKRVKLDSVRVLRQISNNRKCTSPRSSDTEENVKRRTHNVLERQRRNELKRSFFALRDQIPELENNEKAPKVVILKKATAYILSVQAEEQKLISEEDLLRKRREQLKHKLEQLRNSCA
Chain of Transcriptional activator Myb (Homo sapiens) (P10242 whole entry, looked up): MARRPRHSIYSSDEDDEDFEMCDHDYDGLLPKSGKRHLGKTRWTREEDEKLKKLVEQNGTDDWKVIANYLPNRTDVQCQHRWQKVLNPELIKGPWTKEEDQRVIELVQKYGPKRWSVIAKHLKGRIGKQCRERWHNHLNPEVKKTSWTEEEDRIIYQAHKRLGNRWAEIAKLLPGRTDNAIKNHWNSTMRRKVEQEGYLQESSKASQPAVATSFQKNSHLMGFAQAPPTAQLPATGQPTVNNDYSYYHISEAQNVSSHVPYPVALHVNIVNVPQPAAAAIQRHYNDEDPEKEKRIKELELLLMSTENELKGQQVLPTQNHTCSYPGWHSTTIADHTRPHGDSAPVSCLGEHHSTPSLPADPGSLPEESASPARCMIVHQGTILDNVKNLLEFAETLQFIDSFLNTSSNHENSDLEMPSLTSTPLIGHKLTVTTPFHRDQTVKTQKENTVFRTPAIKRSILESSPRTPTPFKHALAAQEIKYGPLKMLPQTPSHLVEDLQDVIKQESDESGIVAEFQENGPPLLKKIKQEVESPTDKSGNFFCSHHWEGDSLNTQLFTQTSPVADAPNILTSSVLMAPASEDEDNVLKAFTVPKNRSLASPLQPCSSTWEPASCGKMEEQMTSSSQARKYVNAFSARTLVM
Chain of Hepatocyte nuclear factor 6 (Homo sapiens) (Q9UBC0 whole entry, looked up, the tested form may be a part): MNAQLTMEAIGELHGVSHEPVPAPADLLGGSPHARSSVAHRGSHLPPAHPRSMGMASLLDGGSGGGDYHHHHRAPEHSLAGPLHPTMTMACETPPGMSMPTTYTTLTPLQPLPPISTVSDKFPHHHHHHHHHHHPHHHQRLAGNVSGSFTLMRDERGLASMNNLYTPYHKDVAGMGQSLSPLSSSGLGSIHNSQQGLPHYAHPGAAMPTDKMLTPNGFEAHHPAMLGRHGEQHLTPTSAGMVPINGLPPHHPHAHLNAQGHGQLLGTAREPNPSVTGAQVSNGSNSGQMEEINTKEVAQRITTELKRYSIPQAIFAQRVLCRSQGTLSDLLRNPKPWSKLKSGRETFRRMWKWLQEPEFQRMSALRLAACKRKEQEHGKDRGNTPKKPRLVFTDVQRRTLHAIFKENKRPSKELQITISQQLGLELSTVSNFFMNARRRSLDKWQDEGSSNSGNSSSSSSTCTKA
Chain of Nuclear receptor subfamily 1 group I member 2 (Homo sapiens) (O75469 whole entry, looked up, the tested form may be a part): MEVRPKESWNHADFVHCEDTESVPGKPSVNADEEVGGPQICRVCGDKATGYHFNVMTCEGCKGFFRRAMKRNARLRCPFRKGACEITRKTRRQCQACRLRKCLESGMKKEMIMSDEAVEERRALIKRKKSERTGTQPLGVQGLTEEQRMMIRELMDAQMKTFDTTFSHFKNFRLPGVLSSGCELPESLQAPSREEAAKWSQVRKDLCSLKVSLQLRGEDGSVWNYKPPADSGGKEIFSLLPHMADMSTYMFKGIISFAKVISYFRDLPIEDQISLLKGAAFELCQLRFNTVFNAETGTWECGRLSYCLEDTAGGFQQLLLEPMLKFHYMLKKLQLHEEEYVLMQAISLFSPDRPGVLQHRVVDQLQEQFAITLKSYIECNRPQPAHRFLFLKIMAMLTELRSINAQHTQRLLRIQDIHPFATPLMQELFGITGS
Chain of Nuclear respiratory factor 1 (Homo sapiens) (Q16656 whole entry, looked up): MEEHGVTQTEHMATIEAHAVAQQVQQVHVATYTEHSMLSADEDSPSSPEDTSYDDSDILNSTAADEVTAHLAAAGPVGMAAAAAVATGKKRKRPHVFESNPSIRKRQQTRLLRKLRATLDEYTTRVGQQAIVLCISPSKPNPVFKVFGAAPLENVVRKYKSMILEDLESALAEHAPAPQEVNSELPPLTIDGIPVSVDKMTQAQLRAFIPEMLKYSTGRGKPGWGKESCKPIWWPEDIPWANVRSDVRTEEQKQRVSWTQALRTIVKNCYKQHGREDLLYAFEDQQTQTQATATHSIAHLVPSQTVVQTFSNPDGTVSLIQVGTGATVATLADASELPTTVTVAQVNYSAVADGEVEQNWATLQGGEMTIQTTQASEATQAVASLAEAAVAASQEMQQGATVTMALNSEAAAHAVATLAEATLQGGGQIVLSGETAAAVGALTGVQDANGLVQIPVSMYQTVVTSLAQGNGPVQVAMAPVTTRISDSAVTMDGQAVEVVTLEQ
Chain of Hypoxia-inducible factor 1-alpha (Homo sapiens) (Q16665 whole entry, looked up): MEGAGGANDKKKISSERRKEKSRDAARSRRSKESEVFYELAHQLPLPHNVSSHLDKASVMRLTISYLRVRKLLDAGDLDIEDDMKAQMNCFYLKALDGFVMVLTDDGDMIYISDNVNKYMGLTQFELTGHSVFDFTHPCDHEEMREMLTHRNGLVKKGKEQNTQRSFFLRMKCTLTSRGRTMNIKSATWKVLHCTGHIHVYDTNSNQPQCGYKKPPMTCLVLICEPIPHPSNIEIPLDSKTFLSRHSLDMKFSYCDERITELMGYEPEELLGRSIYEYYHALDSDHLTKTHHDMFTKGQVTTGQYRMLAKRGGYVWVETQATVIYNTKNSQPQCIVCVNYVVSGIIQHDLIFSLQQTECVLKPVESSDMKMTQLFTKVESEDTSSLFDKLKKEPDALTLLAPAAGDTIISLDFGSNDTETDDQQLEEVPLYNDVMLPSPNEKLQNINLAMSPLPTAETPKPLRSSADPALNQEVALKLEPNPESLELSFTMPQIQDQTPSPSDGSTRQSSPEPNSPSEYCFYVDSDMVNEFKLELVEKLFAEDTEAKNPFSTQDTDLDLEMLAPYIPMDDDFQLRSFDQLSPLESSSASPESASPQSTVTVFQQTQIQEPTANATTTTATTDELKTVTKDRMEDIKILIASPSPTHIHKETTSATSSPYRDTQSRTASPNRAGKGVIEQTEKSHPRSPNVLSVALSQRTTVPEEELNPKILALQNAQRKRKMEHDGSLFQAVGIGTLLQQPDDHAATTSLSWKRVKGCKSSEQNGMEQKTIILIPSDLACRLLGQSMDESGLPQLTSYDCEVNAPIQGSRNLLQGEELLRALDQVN
Chain of Cellular tumor antigen p53 (Homo sapiens) (P04637 whole entry, looked up, the tested form may be a part): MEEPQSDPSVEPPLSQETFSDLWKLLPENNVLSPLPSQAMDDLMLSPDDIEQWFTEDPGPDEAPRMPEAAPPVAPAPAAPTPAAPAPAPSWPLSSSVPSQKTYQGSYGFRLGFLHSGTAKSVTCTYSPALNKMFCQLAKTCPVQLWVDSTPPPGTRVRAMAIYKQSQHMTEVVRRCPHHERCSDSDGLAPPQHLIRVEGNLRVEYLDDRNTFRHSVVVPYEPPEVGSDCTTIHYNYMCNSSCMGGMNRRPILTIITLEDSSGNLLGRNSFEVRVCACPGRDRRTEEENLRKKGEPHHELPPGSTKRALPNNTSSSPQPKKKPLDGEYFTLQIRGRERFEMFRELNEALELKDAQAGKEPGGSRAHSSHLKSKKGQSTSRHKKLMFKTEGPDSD
Chain of X-box-binding protein 1 (Homo sapiens) (P17861 whole entry, looked up): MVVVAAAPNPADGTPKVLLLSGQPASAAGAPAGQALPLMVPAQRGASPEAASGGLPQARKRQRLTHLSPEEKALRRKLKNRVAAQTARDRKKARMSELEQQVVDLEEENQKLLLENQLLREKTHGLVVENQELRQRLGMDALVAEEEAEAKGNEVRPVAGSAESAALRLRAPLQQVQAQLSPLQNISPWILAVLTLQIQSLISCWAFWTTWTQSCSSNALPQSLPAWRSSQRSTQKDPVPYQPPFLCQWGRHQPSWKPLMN

As to `Oc1ccc(Oc2ccccc2)cc1`, the compound was classed as inactive in [1], in test [2], in test [3], in test [4], in [5] and in test [6]. The compound was called inactive in test [7], in [8], in test [9], in [10], in test [11] and in test [12]. Moreover, the outcome in [13], in [14], in test [15], in [16] and in [17] was inactive.

Consider `OCCc1ccccn1`, for which the result in test [18], in test [1], in test [2], in test [3], in test [4] and in [5] was inactive. For the same compound, the outcome in test [19], in [6], in [7], in test [8], in [9] and in test [10] was inactive. The call in test [11], in test [12], in test [13], in test [14], in test [15] and in [16] was inactive. For the same compound, the call in test [20] was inactive.

Regarding `Nc1ccc(S(=O)(=O)Nc2cnc3ccccc3n2)cc1`, the result in test [1], in test [2], in [4], in test [5], in [6] and in test [7] was inactive. The result in test [8], in test [9], in test [10], in test [11], in [12] and in [13] was inactive. Further, the outcome in [14], in test [15], in test [16], in test [17] and in test [20] was inactive.

For `CCCN[C@H]1CCc2nc(N)sc2C1`, the compound was called inactive in [1], in [2], in [3], in test [4], in test [5] and in test [19]. Besides, the compound was classed as inactive in test [6], in [7], in test [8], in [9], in [10] and in [11]. Also, the compound was called inactive in [12], in test [13], in test [14], in [15] and in test [16].

Consider `O=C(C(=O)c1ccccc1)c1ccccc1`, for which the result in test [18], in test [1], in [2], in test [3], in [4] and in test [5] was inactive. Also, the result in test [19], in test [6], in test [7], in test [8], in test [9] and in [10] was inactive. Further, the compound was called inactive in [11], in [12], in test [13], in test [14], in [15] and in test [16]. Also, the outcome in test [20] was inactive. The AC50 in test [17] was 11.3 µM (active).

With `O=C(CC(C(=O)OC1CCCCC1)S(=O)(=O)O)OC1CCCCC1` (centres undefined), the compound was classed as inactive in test [1], in test [2], in [3], in test [4], in test [5] and in test [19]. Moreover, the result in test [6], in [7], in test [8], in test [9], in test [10] and in test [11] was inactive. Moreover, the compound was called inactive in test [12], in test [13], in test [14], in [15], in [16] and in test [17]. The compound was classed as inactive in test [20].
